This is an account of results in PubChem BioAssay.

Inconclusive results are not listed. The source made the active and inactive calls. Unless noted, the limit is not given here; nearly all actives have AC50 up to about 30 µM.

Assay [1] is described as follows: viability loss in pontine glioma line – cell-based, JHH-DIPG-1, MIPE4.0, CellTiter-Glo, qHTS, dose response (AID 1347062; cut-off not given, nearly all actives have AC50 up to about 27 µM;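 as to AC50: cells exposed to compound for two days before readout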). As to conditions: JHH-DIPG-1 viability, CellTiter-Glo ATP luminescence. (In ATP-based viability assays light output follows the ATP content of the culture.)
Assay [2] can be described thus: viability loss in pontine glioma line – cell-based, SU-DIPG-XIII, MIPE5.0, CellTiter-Glo, qHTS, dose response (AID 1347064; cut-off not given, nearly all actives have AC50 up to about 23 µM;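 as to AC50: cells exposed to compound for 48 hours before the viability read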). The conditions noted are these: CellTiter-Glo ATP luminescence.
Assay [3] is described as follows: viability loss in pontine glioma line – cell-based, SU-DIPG-IV, MIPE4.0, CellTiter-Glo, qHTS, dose response (AID 1347063).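 Also: compound exposure lasted 48 hours before the viability readout.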 The conditions noted are these: CellTiter-Glo ATP luminescence.
Assay [4] in a line: growth inhibition of DIPG cells – cell-based, MIPE4.0 library, CellTiter-Glo luminescence, qHTS (AID 1347066).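 Also: cells exposed to compound for 48 hours before readout.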 As to conditions: SU-DIPG-VI viability, CellTiter-Glo ATP luminescence.
The nature of assay [5]: JHH-DIPG-1 glioma cell viability, MIPE5.0 library, CellTiter-Glo luminescence, qHTS (AID 1347067; cut-off not given, nearly all actives have AC50 up to about 26 µM;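 also: cells exposed to compound for 48 hours before readout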). The conditions noted are these: JHH-DIPG-1 glioma viability, CellTiter-Glo ATP luminescence.
Assay [6] in a line: growth inhibition of DIPG cells – cell-based, MIPE5.0 library, qHTS (AID 1347068; cut-off not given, nearly all actives have IC50 up to about 30 µM;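 as to IC50: cells exposed to compound for 48 hours before viability readout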). The conditions noted are these: SU-DIPG-XXV viability.
Assay [7] in a line: viability loss in pontine glioma line – cell-based, SU-DIPG-XXV, MIPE5.0, CellTiter-Glo, qHTS, dose response (AID 1347065; cut-off not given, nearly all actives have AC50 up to about 26 µM;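 also: cells exposed to compound for 48 hours before ATP readout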). As to conditions: CellTiter-Glo ATP luminescence.
A short description of assay [8]: viability loss with induced miR-34 in A549 – imaging, A549 dox-inducible miR-34, nuclei and caspase counts, primary screen (AID 1347080;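 active = compounds whose cell count with miR-34 switched on is under 0.7 times the count with it off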). As to conditions: A549 miR-34 inducible, Hoechst nuclei count, 48 h.
Assay [9] is described as follows: MELAS cybrid and Rieske KO viability enhancers – cell-based, MELAS cybrids, Rieske KO mouse fibroblasts, CellTiter-Glo, primary screen (AID 1508586;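 active = mean z-score across replicates of 1.96 or higher in either the MELAS or the Rieske mutant cell line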;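 also: z relative to plate mean and SD of compound and empty wells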). The conditions noted are these: low glucose.
Where [10] appears, read: stronger effect = lower value, cell number ratio, induced over uninduced.
[11] abbreviates: measured here: relative caspase fold change +Dox/-Dox.
Setting [12] is: measured here: total cells with miR-34 induction, stronger effect = lower value.
Where [13] appears, read: measured here: total cells without miR-34 induction.
The mark [14] stands for this setting: MELAS cybrid survival, CellTiter-Glo 48 h, stronger effect = higher value.
The mark [15] stands for this setting: Rieske KO mouse fibroblast survival, CellTiter-Glo 72 h.

With `c1ccc(CNc2nc(N3CCOc4ccccc43)nc3c2CCCC3)cc1`, in assay [1], the molecule was called inactive. Also, the AC50 in assay [2] is 16.6 µM (active).

As to `CC(=O)Nc1sc2c(c1-c1nc3ccccc3s1)CNC2`, the AC50 in assay [1] was 23.5 µM (active); in assay [3], 20.9 µM (active). Moreover, in assay [4], the outcome was inactive.

`Cc1ccccc1C(C(=O)NC1CCCCC1)N(C(=O)CNc1ccc(C#N)cc1)c1cccc(F)c1` (stereo unspecified): the molecule was classed as inactive in assay [1], in assay [3], in assay [4], in assay [5] and in assay [6].

On to `COc1cc(C(=O)N2CCC(N3CCN(C)CC3)CC2)ccc1Nc1ncc2c(n1)N(C)c1ccccc1C(=O)N2C`, for which the AC50 was 16.6 µM (active) in assay [1], 16.6 µM (active) in assay [3] and 18.6 µM (active) in assay [5]. Moreover, the half-maximal inhibitory concentration (IC50) in [6] is 20.9 µM (active).

Take `CC/C=C\C[C@H]1C(=O)CC[C@@H]1CC(=O)OC`: the call in assay [1], in assay [3] and in assay [4] was inactive.

As to `COc1cc(Cl)cn2c(-c3cccc(NC4CNC4)n3)cnc12`, the result in [1] and in assay [4] was inactive.

For `C[C@H](c1ccc(F)cc1CCCC(=O)O)N(c1cc(F)ccc1F)S(=O)(=O)c1ccc(Cl)cc1`, the result in [1], in assay [3], in assay [4], in assay [5] and in [6] was inactive.

Take `CC(C)(C)[C@H](NC(=O)c1ccc(N)c(Cl)c1)C(=O)N1CCC[C@H]1C(=O)N[C@H](C#N)CC(=O)O`: the call in assay [1], in assay [3] and in assay [4] was inactive.

Regarding `Nc1ncnc2c1c(-c1cccc(OCc3ccccc3)c1)cn2C1CC(CN2CCC2)C1` (stereo unspecified), the AC50 in assay [1] is 11.8 µM (active); in assay [2], 0.525 µM (active); in assay [7], 0.417 µM (active); in [4], 2.96 µM (active); in assay [5], 6.61 µM (active). For the same molecule, the fold change is 1.02 (inactive) in [8] (setting [10]) and 0.834 in assay [8] (setting [11]). The values for the cell count in assay [8] (setting [12]) and in assay [8] (setting [13]) were 2880 and 2830, respectively. For the same molecule, the z-score was -0.54 (inactive) in [9] (setting [14]) and -0.0242 in [9] (setting [15]).

Consider `CN[C@@H]1[C@@H](O)[C@@H](O[C@@H]2[C@@H](O)[C@H](O[C@H]3O[C@H](CN)[C@@H](O)[C@H](O)[C@H]3O)[C@@H](N)C[C@H]2NC(=O)[C@@H](O)CN)OC[C@]1(C)O`, for which the result in assay [1], in assay [3] and in assay [4] was inactive.

As to `NS(=O)(=O)c1ccc(NC2=CC(=O)c3ccccc3C2=O)cc1`, in assay [1], the molecule was classed as inactive. The AC50 was 5.9 µM (active) in [2], 11.8 µM (active) in assay [7], 5.9 µM (active) in [4] and 20.9 µM (active) in assay [5].

For `Cc1ccc(-n2[nH]c(C)c(N=Nc3cccc(-c4cccc(C(=O)O)c4)c3O)c2=O)cc1C`, the outcome in assay [1], in assay [2], in assay [5] and in [6] was inactive. In addition, the AC50 in [4] is 10.5 µM (active). Moreover, the results for the fold change in assay [8] (setting [10]) and in [8] (setting [11]) were 0.913 (inactive) and 1.1, respectively. Also, the cell count in assay [8] (setting [12]) is 6690; in assay [8] (setting [13]), 7330. In addition, the z-score was -0.18 (inactive) in assay [9] (setting [14]) and -0.0982 in [9] (setting [15]).

In the case of `CCCCOCCOc1nc(-c2ccc(C(=O)O)c(F)c2)sc1C`, the molecule was classed as inactive in assay [1], in assay [2], in assay [5] and in [6].

The AC50 is the concentration giving half of the maximal activity seen. Usually IC50 stands for the point on the concentration scale where inhibition reaches its midpoint.
